Experimental data as given in PubChem BioAssay AID651678 (Sanford-Burnham Center for Chemical Genomics, 2012).
The other results are listed elsewhere or left out. A number with no mark means an inactive call. The source made the active and inactive calls. Cut-off read from the data, not from the text of the source: active = inhibition mostly above about 35% (no sharp cut-off); inactive = mostly below about 32%.

Molecular target: Sentrin-specific protease 1 (Homo sapiens) (UniProt Q9P0U3)
Assay: retest of SENP1 SUMO protease blockers – biochemical, FRET endpoint, single concentration, confirmation (AID 651678);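 note: 0% = enzyme with DMSO and 100% = no enzyme control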
Conditions: recombinant SENP1, CyPet-SUMO1-YPet FRET cleavage; at 10 µM; active compounds read high

Sentrin-specific protease 1 (Homo sapiens), sequence (Q9P0U3 419-644 limits assumed): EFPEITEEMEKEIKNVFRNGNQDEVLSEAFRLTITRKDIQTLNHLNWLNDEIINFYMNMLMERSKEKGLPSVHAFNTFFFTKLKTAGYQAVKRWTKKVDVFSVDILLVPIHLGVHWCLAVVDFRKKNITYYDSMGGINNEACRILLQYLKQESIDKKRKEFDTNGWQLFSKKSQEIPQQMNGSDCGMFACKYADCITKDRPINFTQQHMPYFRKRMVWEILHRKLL

| Structure (SMILES) | inhibition |
| --- | --- |
| CCOC(=O)C1CCN(c2ncnc3c2c(-c2ccccc2)cn3-c2ccc(C)cc2)CC1 | 6.42% |
| O=C1/C(=C/c2coc3ccc(O)cc3c2=O)SC(=S)N1c1ccccc1 | 3.85% |
| O=C1C=C(c2cccc(Cl)c2O)C[C@@H](c2ccc(F)cc2)C1 | 94.1% (active) |
| O=C(NC(=O)c1ccccc1)Nc1ccccc1O | 0.15% |
| CC(=O)c1cccc(-c2cnc3c(NC=O)cc(-c4ccc(N(C)C)cc4)cn23)c1 | 57.9% (active) |
| O=C1CC[C@@H]2CC3(C[C@@H]4CCN1[C@H]24)Nc1cc([N+](=O)[O-])ccc1NC3=NC1CCCCC1 (stereo partly specified) | 21.6% |
